The assay has as its system VDR:RXRa (NR concentration 270 nM, RXRa partner concentration 90 nM). The assay can be described thus: PBM binding z-score (relative to random genomic background probes); higher = stronger binding; sequences stand for … in GC…GCGATTGACAGCGTAGAATGAAGG
Here is the method:
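Protein-binding microarray (Agilent 4x180K custom design, double-stranded 60-nt probes: 5' GC cap, 34-nt variable region, 24-nt constant primer region; full probe sequence given). Purified or IVT nuclear receptor:RXRα heterodimers (3:1 NR:RXRα, mostly 270:90 nM) or homodimers were incubated for 1 h in PBS with 2% milk and no ligand, then detected with Alexa488 antibodies. Fluorescence from o1-orientation probes (~5 replicates averaged) was converted to z-scores against 500 random hg19 background probes. Variable regions are seed direct-repeat (DR0–DR5) sites, all their single-nucleotide variants and half-site ablations.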
As for TCGAGTACGTTAGGGGCATTCAGAATGGCGTCGA, the PBM binding z-score was found to be 2.6.
In the case of TCTTATAGATCAACAGGAGGTTAAGAAAGATCGA it was 1.01; in that of TGAATGAGGGTAAAGATCAGGGAACGTGGCGTCG, -0.0441; in that of AGAATGAGGGCAATGAGTTGATAGCACGGGTGGC, 4.98.
ACTAGCTGGCCAAGGGTCACTCAAGATTAGTCCG displayed a PBM binding z-score of 2.59.
In the case of ACAGACAGGAGATGAAGGTAACTCAGGCTATCAT it was 0.143; in that of TGTAGCAGGCCAGAGGGTCACTCAAGAGGTACGG, 1.46; in that of AATACAGGCTCACTAGGCCAGAGTAGGTACGAAT, -0.46.
CCTACTGGGCCACGAAAGGTCATTGGTTCAGTGA yielded a PBM binding z-score of 4.55.
Next, CCTACTGGGCCATCAGGTCATTGATATCAACGTT: 1.81; AGAATGAGGTTACCAAATATCAGGGAAACGCTTG: 1.34; CCTTACGGGTCACTGACAGGTTATAGCCTTTGGA: 3.77.
In the case of TCTTGTAGTTCAAGCAGGTTAAGAAAGCCTGAGT it was 3.32; in that of TATACAGGGTCAAAGGCCAGAGCACGAATGTCGA, 4.37; in that of TCATATATGTAAATGCTAGGTGAAAGTCCGATCT, 0.934.
Next, GCTGCTAGGTCAGGTTGGTCACCTAACGGGTACG: 0.967.
Sequence CCTAGCAGGCCAGGGTCACTCGAGCATTTCGCTT showed a PBM binding z-score of 2.54.
Next, GCTAGTTGGTCAGTAAAAGGTCACGCACCGGTCG: 4.36; CCTCGGAGGACAACAGGAGGCCAGAGCTGCCAGA: -0.504.
CAAACTAGGTCTAAGGTCAAAGTCGAGCCAACCA: the PBM binding z-score was determined as 4.26.
Next, GGAAGGAGGGCAAAGTTGATAGCATCTGTCGACG: 0.964; CCTTACGTGTCACGAGGTTATAGCACGACGAGCG: 1.89.
In the case of AGAACGAGGGCACTGAGTTGATAGCACGGGTGGC it was 4.52; in that of ACTAGCAGGCCAAGTTTGGGCCACTCAAACAAAG, -0.648; in that of TCTTGTAGATCAAGAGAGGTTAAGAAAGTGCGCT, 1.77.
In the case of CCTTACGGGTCTCTGACAGGTTATAGCATTTGGA it was -0.307; in that of CGAACTAGGTCAGAACAGGACAGTGTAGGATGAT, 0.86.
GCGACTGGGGCAAAGCACGTTACCATAAGGTTGG had a PBM binding z-score of -0.469.
In the case of GCAGACAGGTGAAACGCACGTAACTCAGGGTGGC it was -0.568.
In the case of AGAACGAGGGCACGCTGAGTTTATAGCAGAGTAG it was 3.94; in that of TCTCGGAGGACACGAACGGTCAGAGCTCGACATC, 0.073.
As for TCATATAGGTAAACAGGTGCAAGTCCGTAAGTTA, the PBM binding z-score came to 3.49.
CGTCCAAGGTCCGAGAGGTCAGTGAATGCCGAGT gave a PBM binding z-score of 3.27.
Next, CTTACTGGGCCATTCAGAGGTCATTGATCATATG: 4.23.
Next, GCGGCTGGGGCAAAGCAGGTTACCATAAGGTTGG: 0.192; CGAAGTAGGTCATTGACAGGACAGTGAATAGTAA: 2.62.
Next, CGTCCAAGGTCAAAGGTTAGTGAAGAGATGACGG: 5.39.
GGAACGAGGGCCAAGTTGATAGCATCTGTCGACG: the PBM binding z-score is -0.379.
Regarding CCGACTGGGGCATAAGGCTACCATAAGCCAGCCC, the PBM binding z-score was -0.694.
In the case of CCGACTAGGGCATAAGGTTACCATAAGCCAGCCC it was 0.257.
